DT40 TDP1 CPT – qHTS for Inhibitors of human tyrosyl-DNA phosphodiesterase 1 (TDP1): qHTS in cells in presence of CPT | chicken DT40 Tdp1-/-;hTDP1 cells + 20 nM CPT, ATP luminescence, 48 h | Potency, µM (titrated, usually from 46.2 µM), inactives show at the top dose activity change, negative = growth inhibition, actives largely listed as inhibitors | actives 12% (n = 420,000); further: potency means the concentration at half of the fitted maximal effect; nearly all actives have a fitted effect of over 55% in size
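Chicken DT40 Tdp1-/- cells stably complemented with human TDP1 were seeded at 400 cells/well in medium containing 20 nM camptothecin, exposed to pin-transferred compounds, and grown at 37 °C for at least 48 hr. Viability was read as ATP luminescence.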
IL-1B inflam inh – qHTS for Inhibitors of Inflammasome Signaling: IL-1-beta AlphaLISA Primary Screen | actives 4.7% (n = 360,000) | activity change, % at 57.5 µM | THP-1 LPS/ATP IL-1B secretion, AlphaLISA, 16 h; active compounds read low | AID 743279, 2014; in the data active means activity change below about -50%; inconclusive means mostly about -30% to -49%
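THP-1 cells pretreated 1 hr with compounds (up to 57.5 uM final), then stimulated with LPS (250 ng/mL final) plus ATP (1.25 mM final); secreted IL-1B measured by AlphaLISA after 16 hr, decreased signal indicating inhibition.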
TDP1 cell noCPT – qHTS for Inhibitors of human tyrosyl-DNA phosphodiesterase 1 (TDP1): qHTS in cells in absence of CPT. Potency, µM (titrated, usually from 46.2 µM), without a hit: at the highest dose activity change, negative = growth inhibition, actives largely listed as inhibitors. AID 686978, 2013. DT40 Tdp1-/- hTDP1 cells, no CPT, ATP luminescence, 48 h. actives 15% (n = 420,000); further: potency means the concentration at half of the fitted maximal effect; nearly all actives have a fitted effect of over 55% in size
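Chicken DT40 Tdp1-/- cells stably complemented with human TDP1 were seeded at 400 cells/well with DMSO in place of 20 nM camptothecin. After compound pinning, cells grew at least 48 hr at 37 °C; viability read by CellTiter-Glo luminescence.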
HT1080 IDH1KD tx – qHTS for induction of synthetic lethality in tumor cells producing 2HG: qHTS for the HT-1080-IDH1KD cell line. HT-1080 IDH1 knockdown viability, ATP luminescence, 48 h. Potency, µM (doses to about 46.1 µM), inactives show top-dose activity, negative = toxicity, most hits filed as cytotoxic. actives 2% (n = 360,000);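 further: potency means the concentration at half of the fitted maximal effect; 0% = DMSO wells and -100% = cell-free medium wells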
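% activity derives from luminescence (CellTiter-Glo), normalised to DMSO and no-cell wells. HT-1080-IDH1KD cells, 750/well, had 48 h compound exposure at 37 °C.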
HT1080NT lethal – qHTS for induction of synthetic lethality in tumor cells producing 2HG: qHTS for the HT-1080-NT fibrosarcoma cell line; AID 686970, 2013; Potency, µM (doses to about 46.1 µM), for inactives: top-dose activity, negative = less viability, hits mostly cytotoxic; HT-1080-NT fibrosarcoma viability, CellTiter-Glo ATP luminescence, 48 h; actives 1.6% (n = 360,000);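 further: NT is the 2HG producing partner of a matched IDH1 knockdown line; potency means the concentration at half of the fitted maximal effect; 0% = DMSO-treated cells and -100% = media-only wells without cells; nearly all actives have a fitted effect of over 55% in size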
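750 cells/well, RPMI + 5% FBS; 2 h settle, compound pin-transfer, 48 h at 37 degrees C. CellTiter-Glo 10 min RT, luminescence. Normalized to DMSO and media-only wells.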
Starred values were filed as active, the others as inactive; ? = inconclusive; nt = no result given. In the library only some 19% were active in any assay of this set; here they are far more common. Unless noted, the call rests on the fitted dose curve; in most records, active means well fitted curve in the direction sought with a large enough effect; inconclusive means small, poorly fitted or top-dose-only effect, or another doubt; inactive means no such curve, though single readings can be large; an effect the other way counts as inactive or inconclusive. Unless noted, on the % scale 0 is the no-effect control and ±100 the full control effect.

SMILES	DT40 TDP1 CPT	IL-1B inflam inh	TDP1 cell noCPT	HT1080 IDH1KD tx	HT1080NT lethal
CC(C)CCNC(=O)C1CC(c2ccccc2C(F)(F)F)=NO1 (stereo unspecified)	-1.9%	11.1	-24.8%	5.1%	7.6%
CCCCn1nnnc1C(c1cc2ccccc2o1)N1CCN(CCN(C)C)CC1 (stereo unspecified)	?	-4.7	20.6µM*	-0.5%	?
Cc1ccc(N2C(=O)C(CC(=O)Nc3ccc(F)cc3)N(Cc3ccc4c(c3)OCO4)C2=O)cc1 (stereo unspecified)	?	nt	16.4µM*	nt	nt
COc1cc(NC(=O)c2cc(C)nc3c2c(C)nn3-c2ccccc2Cl)cc(OC)c1	?	nt	23.1µM*	nt	nt
COc1ccc(CCNc2nc3c(-c4cccc(C(F)(F)F)c4)nnn3c3ccccc23)cc1OC	?	nt	16.4µM*	nt	nt
COc1ccc(S(=O)(=O)N2CCCC2C(=O)NCc2ccccc2Cl)cc1 (stereo unspecified)	-19.0%	8.5	?	-0.7%	0.2%
C=C(C)CNC(=S)N/N=C/c1ccc([N+](=O)[O-])cc1	-19.4%	0.9	-2.4%	2.2%	0.2%
N#CC(C(N)=O)=C1CCCCC1	14.8%	nt	-21.4%	13.4%	17.2%
CCOC(=O)c1c(C)n(C)c2ccc(OC(C)=O)cc12	-10.0%	-14.5	-15.2%	1.2%	7.5%
CC1CCCN(c2ccc(C(=O)NCc3ccco3)cc2[N+](=O)[O-])C1 (stereo unspecified)	2.0%	-60.7*	?	-19.7%	13.3%
CC(=O)c1ccc(N2CCN(c3ncnc4c3c(-c3ccccc3)cn4-c3cccc(C)c3)CC2)cc1	-14.2%	nt	-20.3%	nt	nt
Oc1cccc2ccc(/C=C/c3ccccc3Br)nc12	6.51µM*	62.0	5.8µM*	?	?
COc1ccccc1C1=NN(C(=O)c2ccccc2)C(c2ccc(Br)cc2)C1 (stereo unspecified)	-6.2%	-7.0	-10.2%	21.1%	26.6%
COc1ccc(-c2cnc3c(NC=O)cc(-c4ccc(F)cc4)cn23)cc1OC	0.0058µM*	-14.0	0.013µM*	?	?
COc1ccc(CNC(=O)c2cc(S(=O)(=O)N3CCOCC3)cn2C)cc1	-23.4%	-14.0	1.7%	-1.3%	3.7%
COCCNc1nc(NCc2cc(-c3ccc(OC)cc3)no2)c2sccc2n1	?	?	18.4µM*	13µM*	?
C[C@@H]1COC(=O)[C@@H](NC(=O)OCC2c3ccccc3-c3ccccc32)C/C=C\C[C@@H](CC(=O)N(CCO)Cc2ccccc2)C(=O)N1	1.46µM*	-2.5	2.59µM*	-7.4%	-5.6%
CN(C)c1ccc(-c2nc(NC3CCNCC3)c3ccccc3n2)cc1	1.3µM*	nt	1.16µM*	nt	nt
O=C(Nc1cccc2ccccc12)N1CCN(Cc2ccccc2)CC1	-28.2%	12.0	-11.8%	-6.0%	-7.7%
CSCc1ccc(C(=O)NC2CC(C)(C)Cc3c2cnn3-c2ccc(F)cc2)o1 (stereo unspecified)	?	?	-29.5%	-18.7%	-7.9%
Cc1ccc(NC(=O)C2(C)CCN2C(=O)C2(c3ccc(Cl)cc3)CC2)cc1 (stereo unspecified)	14.6µM*	15.7	18.4µM*	-18.9%	-12.2%
CC(Oc1ccc(F)cc1)c1nnc(SCC(=O)N(c2ccccc2)C2CCS(=O)(=O)C2)o1 (stereo unspecified)	?	-1.7	-83.7%	-8.2%	1.2%
C#CCOCCOCCOCCNc1nc(N2CCN(C(=O)[C@H](CCCCN)n3cc(CN)nn3)CC2)nc(N2CCN(C(=O)[C@H](CC(N)=O)n3cc(C(N)[C@H](C)CC)nn3)CC2)n1 (stereo partly specified)	0.3%	8.5	4.8%	9.7%	6.0%
COc1ccc(N2CCN(C(=O)c3cc4c(=O)n(Cc5cccnc5)ccc4nc3C)CC2)cc1	-24.8%	nt	-27.6%	nt	nt
CCCOc1ccc(CNC(=S)Nc2ccccc2)cc1Cl	?	-78.9*	16.4µM*	-27.7%	-17.3%
SMILES	DT40 TDP1 CPT	IL-1B inflam inh	TDP1 cell noCPT	HT1080 IDH1KD tx	HT1080NT lethal
CCCSc1ncc(Cl)c(C(=O)Nc2ccc(CC)cc2)n1	16.1%	nt	-21.6%	nt	nt
CCCNC(=O)c1cc(C2CCCCN2S(=O)(=O)Cc2cccc(C(F)(F)F)c2)on1 (stereo unspecified)	-29.3%	-8.7	-58.6%	9.9%	-10.4%
COc1cc(C(C[N+](=O)[O-])c2c(C)[nH]c3ccccc23)cc(OC)c1OC (stereo unspecified)	?	22.7	?	-19.3%	-18.4%
COc1ccc(C2CC(c3ccc4ccccc4c3)=NN2C(=O)CN2C(=O)CCC2=O)cc1 (stereo unspecified)	25.9µM*	?	23.1µM*	-7.9%	-0.7%
COc1ccc(N(C)C(=O)CCn2cnc3onc(-c4ccc(F)cc4)c3c2=O)c(OC)c1	20.6µM*	nt	13µM*	nt	nt
COc1ccc2nc3sc(C(=O)Nc4cc(Cl)c(OC)cc4OC)cc3cc2c1	?	nt	5.8µM*	nt	nt
Cc1cccc(CN2C(=O)c3ccccc3S(=O)(=O)c3ccc(C(=O)N4CCN(c5cc(C)ccc5C)CC4)cc32)c1	-21.2%	nt	-28.2%	nt	nt
COc1ccc(C2=NN(C(=O)CN3CCCCC3)C(c3ccc(OC)cc3)C2)cc1 (stereo unspecified)	16.4µM*	-12.2	?	-0.2%	-4.3%
COc1ccccc1Nc1nccc(N(C)C)c1C#N	9.3%	9.9	-18.6%	20.2%	0.9%
Cc1c(-c2nc(-c3ccc4c(c3)[nH]c(=O)n4C)no2)cccc1[N+](=O)[O-]	7.0%	nt	4.6%	nt	nt
COC(=O)CCN1CCC2CC1c1cc(N3CCCCC3)ccc12 (stereo unspecified)	-3.7%	3.3	-8.4%	0.2%	-1.0%
COc1cccc(/C=N\NC(=O)Cn2nnc3ccccc32)c1O	3.66µM*	158.9	2.91µM*	?	?
COc1ccc2nc(N/C(N)=N/S(C)(=O)=O)nc(C)c2c1	-5.8%	-7.8	8.6%	13.2%	?
CCN(CC)S(=O)(=O)c1ccc(N2CCOCC2)c(NC(=O)c2ccco2)c1	?	14.9	?	-5.6%	-4.8%
COc1ccc(C(=O)N2CCN(c3ccc(C)cc3)CC2)cc1OC	?	23.6	?	1.0%	-3.0%
Cc1cccc(OCCSc2nnc(-c3cccs3)o2)c1	-29.6%	nt	?	nt	nt
CCOC(=O)c1ncccc1NC(=O)CC(=O)Nc1cccnc1C(=O)OCC	-18.3%	?	-28.1%	?	?
CC(C)(C)c1nc(SCC(=O)Nc2ccc3c(c2)OCCO3)c2ccccc2n1	?	-2.1	?	-1.6%	7.6%
Cc1ccc2sc(N(CCCN(C)C)C(=O)c3ccc(Br)s3)nc2c1C	?	-101.1*	?	13µM*	20.6µM*

Source: PubChem (National Center for Advancing Translational Sciences (NCATS))
